Unmarked numbers belong to inactive results.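 How the source made its calls: active means AC50 at most tenfold above the top tested concentration; inconclusive means flat fit with 30 to 70% activity, or a poor fit; inactive means AC50 over tenfold above the top dose.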

Our source for the AC50 values is PubChem BioAssay AID463208 (Broad Institute, 2010).

The test is described as follows: yeast HDAC inhibitors, dose response, mechanism study for Sdo1 growth activator project, cell lysate, fluorescence, yeast nuclear extract (AID 463208). As to conditions: yeast nuclear extract HDAC activity, fluorogenic substrate.
On to `CC(C(=O)Nc1cccnc1)N1C(=O)c2ccccc2C1=O` (configuration not stated), for which the AC50 is > 50 µM.

`Cc1ccc(NC(=O)c2ccc(NCC3CCCO3)c([N+](=O)[O-])c2)cc1` (configuration not stated): the AC50 is > 50 µM.

Consider `COc1ccc(OCC(O)Cn2c(Nc3ccccc3)nc3c2c(=O)n(C)c(=O)n3C)cc1` (configuration not stated), for which the AC50 was > 50 µM.

Turning to `O=C(C(c1ccccc1)c1ccccc1)N(Cc1ccco1)C1CCS(=O)(=O)C1` (configuration not stated), the AC50 was > 50 µM.

As to `O=C(CSc1nc(-c2ccco2)cc(C(F)(F)F)n1)NCc1cccs1`, the AC50 was > 50 µM.

Regarding `Cc1nc(CS(=O)(=O)c2ccccc2)cc(N2CCOCC2)n1`, the AC50 was > 50 µM.

Regarding `Cc1sc(NC(=O)c2ccnn2C)c(C#N)c1-c1ccc(F)cc1`, the AC50 is > 50 µM.

`CC(=O)N(C1CCCCC1)C1C(=O)C(=O)c2ccccc2C1=O` (configuration not stated): the AC50 was > 50 µM.

`COc1cc(/C=N/NC(=O)CCC(=O)NCc2ccccc2)cc(OC)c1OC`: the AC50 was > 50 µM.

In the case of `Cc1ccc(Cn2c(Sc3ncccn3)nc3c2c(=O)[nH]c(=O)n3C)cc1`, the AC50 was > 50 µM.

With `O=C(O)CCCn1nc(C(F)(F)F)c2c1CCCCC2`, the AC50 was > 50 µM.

Turning to `CC(=O)N(C)C1C(=O)C(=O)c2ccccc2C1=O` (configuration not stated), the AC50 is > 50 µM.

For `CC(C(=O)Nc1ccccc1)N1C(=O)c2ccccc2C1=O` (configuration not stated), the AC50 is > 50 µM.

On to `CC(C(=O)Nc1cccnc1)N1Cc2ccccc2C1=O` (configuration not stated), for which the AC50 was > 50 µM.

As for `Cc1ccc(Cn2c(CN3CC(C)OC(C)C3)nc3c2c(=O)n(C)c(=O)n3C)cc1` (configuration not stated), the AC50 was > 50 µM.

As to `Cc1nn(Cc2ccc(Cl)cc2)c(C)c1NC(=O)CSc1n[nH]c(C)c1[N+](=O)[O-]`, the AC50 was > 50 µM.

Take `O=C(C(c1ccccc1)c1ccccc1)N(Cc1cccs1)C1CCS(=O)(=O)C1` (configuration not stated): the AC50 was > 50 µM.

As for `Cc1c(/C=N/NC(=O)c2ccc(F)cc2)cnn1C`, the AC50 was > 50 µM.

Take `O=C(COC(=O)Cc1ccsc1)Nc1ccccc1`: the AC50 is > 50 µM.

Regarding `Cc1sc(NC(=O)c2ccnn2C)c(C#N)c1-c1ccccc1`, the AC50 is > 50 µM.

As to `O=C(COC(=O)Cc1cccs1)Nc1ccccc1`, the AC50 was > 50 µM.

Take `CN(C)CCCNC(=O)C1CCNCC1`: the AC50 was > 50 µM.

One may read the AC50 as the midpoint of the concentration-response curve, whichever way the signal moves.
